Assay outcomes (PubChem)
CF NFkB inh: inhibitors of PAF-induced NF-kB signaling, primary screen, cell-based, GFP fluorescence, uHTS. KKLEB NF-kB-GFP reporter, GFP fluorescence overnight. inhibition, % at 5 µM. 360,000 compounds, 0.86% hits. AID 588850, 2011;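 active = at least 50% inhibition at 5 µM, scaled per plate between neutral and stimulator controls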;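 note: PAF is a Pseudomonas aeruginosa culture filtrate used as stimulus; plate controls were PAF-stimulated DMSO wells for no effect and unstimulated DMSO wells for full effect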
KKLEB cytotox: cytotoxicity in KKLEB CF airway cells, primary screen, cytotoxicity control for CF NF-kB inhibitor project, cell-based, uHTS, fluorescence assay plates; 360,000 compounds, 0.36% hits; KKLEB CF airway cells viability, ATPlite luminescence, overnight; active compounds read low; cells stimulated with P. aeruginosa culture filtrate; AID 602141, 2011; activity change (cytotoxicity), % at 5 µM;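 active = corrected activity change at or below -50% at 5 µM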
Peg3 prom inh: Peg3 promoter-driven luciferase inhibitors, primary screen, cell-based, HeLa, luciferase luminescence; HeLa PEG-Prom luciferase reporter, overnight; inhibition, % at 20 µM; 360,000 compounds, 1.7% hits;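 active = inhibition of at least 50% at 20 µM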
HIF-2a inh: HIF-2a reporter inhibitors, primary screen, luminescence, 786-0 RCC cells; 360,000 compounds, 0.72% hits; AID 624352, 2012; inhibition, % at 18.8 µM; 786-0 RCC cells HIF-2a reporter, luciferase luminescence, overnight;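 active = inhibition of the luminescence signal of 40% or more relative to plate controls, in a single-dose primary screen at 18.75 µM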
MITF TRPM1 inh: inhibitors of MITF-dependent TRPM1 promoter reporter, primary screen, cell-based, SK-MEL-5, single point, luciferase; SK-MEL-5 TRPM1 promoter luciferase, 24 h; inhibition, % at 12.5 µM; 330,000 compounds, 0.83% hits;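 active = mean inhibition across replicates of 60% or more, whatever share of single replicates reaches that level; inconclusive = some that reach 60%, reason not given; inactive = mean inhibition across replicates below 60%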
CHOP inhibitor: inhibitors of CHOP promoter induction, primary screen, cell-based, unfolded protein response, luciferase reporter; inhibition, % at 10 µM; 220,000 compounds, 3.8% hits; CHO-K1 CHOP-promoter luciferase, tunicamycin-induced, 15-18 h;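 active = compounds that reduced the stress-induced luciferase reporter signal by more than about 70% of percent inhibition, limit read from the data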;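 note: 0% = tunicamycin plus vehicle and 100% = wells without tunicamycin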
Numbers without * were called inactive; ? = inconclusive; · = no result given. In the library only some 4.3% were active in any assay of this set; here they are far more common.

SMILES	CF NFkB inh	KKLEB cytotox	Peg3 prom inh	HIF-2a inh	MITF TRPM1 inh	CHOP inhibitor
C=CCSC1=N/C(=C\c2ccsc2)C(=O)S1	13	-15	-17	-13	4	36
CCC(=O)N1CC2(CC(c3cccc(NC(=O)COc4ccc(Cl)cc4)c3)=NO2)C[C@@H]1C(N)=O (stereo partly specified)	·	·	·	·	·	3
COc1ccc(C#Cc2cccc(-c3nc(C(=O)NCc4ccc(Oc5ccccc5)cc4)cc4c3[C@@H](CCO)N(S(=O)C(C)(C)C)C4)c2)cc1OC (stereo partly specified)	-6	-12	-18	14	·	·
COc1cc(N(C(C)=O)c2ccc(O)c(C(=O)O)c2)c2ncccc2c1	-9	10	8	4	·	·
Cc1cc(NC(=O)C(C)SCC(=O)N(C)Cc2ccccc2F)no1 (stereo unspecified)	4	-3	71*	14	5	·
CC(C)N1C(=O)c2ccccc2NC(=O)C1C(=O)NCc1cccc(C(F)(F)F)c1 (stereo unspecified)	·	·	·	4	·	·
COc1ccc(/C=N/NC(=O)Cc2csc(Nc3cccc(C(F)(F)F)c3)n2)cc1C	-9	8	12	-1	7	81*
CCN1CCN(CCCNC(=O)c2ccc3c(Cl)c4c(nc3c2)CCCC4)CC1	19	-4	74*	-18	92*	·
Cc1ccc(NC2=C(NC(=O)c3ccccc3)C(=O)c3ccccc3C2=O)cc1Cl	5	4	15	-24	67*	-65
C/C(=N\NC(=O)c1ccccc1OCc1ccc(F)cc1)c1ccccn1	-5	-12	50*	-130	70*	·
CN1C(=O)N(C)C2(c3ccccc3)Nn3c(s/c(=C/c4ccccc4F)c3=O)=NC12c1ccccc1 (stereo unspecified)	·	·	·	·	·	71*
CCCCSC1(SCCCC)N=C(N)C2(C#N)C(c3ccccc3)NC(C)=C(C)C12C#N (stereo unspecified)	-10	3	19	0	7	76*
Cc1ccc(S(=O)(=O)N2C3CC(c4ccccc4)N(S(=O)(=O)c4cccc(Cl)c4)CC3C(=O)C[C@H]2c2ccccc2)cc1 (stereo partly specified)	·	·	·	9	·	·
CC(C)c1ccc(N(CC(=O)NC2CCCCC2)C(=O)CCC(=O)Nc2ccccn2)cc1	12	-10	16	2	8	·
COC1=C(Nc2ccccc2)C(=O)c2ccccc2C1=O	50*	-7	-44	-51	59	31
O=C(Cn1c2ccccc2c(=O)c2ccccc21)N/N=C/c1cc([N+](=O)[O-])ccc1N1CCCCCC1	17	-24	12	14	-13	-64
Cn1ccc(C(=O)NC(=S)N2CCSCC2)n1	-18	2	-2	5	6	3
O=C(NCc1nc2ccccc2[nH]1)c1ccc(Cl)c(S(=O)(=O)N2CCCC2)c1	-1	-12	9	-1	17	-10
NC(Cc1ccc(C(F)(F)F)cc1)c1csc(Nc2ccc(C(=O)NCc3ccco3)cn2)n1 (stereo unspecified)	1	-3	86*	-10	·	·
CCCCOC(=O)Nc1nnc(-c2ccccc2OC)s1	-12	6	-7	5	7	83*
O=C(O)c1cccc(S(=O)(=O)Nc2ccc3c(c2)CCC3)c1	8	4	-12	23	3	·
C/C(=N\NC(=O)c1ccc(Cl)c(Cl)c1)c1ccccn1	46	-5	-19	-178	65*	·
CSCCC(c1nnnn1C1CCCCC1)N1CCN(C/C=C/c2ccccc2)CC1 (stereo unspecified)	-2	4	4	-10	·	·
CCCCn1cnc(C(=O)OCC)c1N	19	-16	-13	-28	-17	12
CC(C)CN1C(=S)SC(C)(C)C1n1oc(=O)n(-c2ccc(Cl)cc2)c1=O (stereo unspecified)	65*	-56*	67*	3	-11	3
SMILES	CF NFkB inh	KKLEB cytotox	Peg3 prom inh	HIF-2a inh	MITF TRPM1 inh	CHOP inhibitor
CCOc1ccc(/C=C2\SC(=S)N(Nc3ccccc3)C2=O)cc1OC	3	3	-75	-83	-10	82*
CC1(C)CC2CC(C)(CN2C(=O)NC(=O)c2ccccc2)C1 (stereo unspecified)	20	1	-8	16	-6	10
CCN1C(=O)[C@H]2[C@@H](c3ccc(-c4ccc(C(C)=O)cc4)cc3)N3CCC[C@@]3(C(=O)OC)[C@H]2C1=O	17	-3	1	-6	-12	·
CCOc1nc(Nc2ccc(OC)c(Cl)c2)nc(N2CCN(c3ccc(OC)cc3)CC2)n1	10	-21	14	8	-2	74*
FC(F)(F)c1cc(-c2ccc3c(c2)OCO3)nc(NCc2ccco2)n1	7	-6	1	-8	7	69
Cc1cc(Br)ccc1OCC(=O)NNC(=O)c1cnccn1	-13	16	6	1	2	-23
C=CS(=O)(=O)c1c2cc(OC)ccc2nc2ccc(OC)cc12	-22	-7	98*	-381	40	·
O=C(CCN1C(=O)S/C(=C\c2ccccc2)C1=O)NC1CCS(=O)(=O)C1 (stereo unspecified)	26	0	-19	-43	-7	·
Cc1c2cnn(CC(=O)Nc3c(F)c(F)cc(F)c3F)c(=O)c2c(C)n1Cc1ccc(F)cc1	·	·	·	·	·	79*
FC(F)(F)c1cc(-c2cccs2)nc2nc(N3CCOCC3)sc12	-20	-7	22	-17	-7	94*
Cc1cc(C)c(NC(=O)Cn2nnc(C(=O)NCc3cccs3)c2N)c(C)c1	-2	5	24	8	-4	85*
N#Cc1c2ccc(O)cc2n2ccccc12	71*	10	-64	18	-1	56
COc1ccc(-c2nn(-c3ccccc3)cc2/C=N/O)cc1	10	6	3	-41	·	·
O=C(NNc1nc2ccccc2s1)Nc1ccc(F)cc1	-38	-5	-212	-193	-67	22
COc1ccccc1NC(=O)c1cnc(SCC(=O)NCC2CCCO2)n(C)c1=O (stereo unspecified)	-7	-3	0	2	68*	·
O=C(N/N=C/c1ccc2c(c1)OCO2)C1COc2ccccc2O1 (stereo unspecified)	13	-4	-20	-119	-13	-18
CC(C)(C)c1ccc(/C=C/C(=O)NC2=NCCS2)cc1	-8	-8	-186	-168	-40	82*
O=C(Nc1nnc(SCC(=O)N2CCCc3ccccc32)s1)c1ccccc1	5	-29	-168	-164	-36	31
C#CCOCCOCCOCCNc1nc(N2CCN(C(=O)CCCCCCCCCCNC(=O)[C@H](CCCCN)n3cc(CCO)nn3)CC2)nc(N2CCN(C(=O)CCCCCCCCCCNC(=O)[C@H](CCCCN)n3cc(CCO)nn3)CC2)n1	3	-11	-18	-2	-4	·
CS(=O)(=O)N(CC(=O)Nc1ccccc1Sc1ccccc1)c1cccc(Br)c1	-9	5	37	33	4	77*
C=CCn1ccc(=O)nc1SC	-14	13	1	6	5	·
Nc1cc(N)nc(SCC(=O)NCCC2=CCCCC2)n1	35	-23	0	3	-4	·
CCOc1ccc(Nc2nnc(SCc3nc4ccccc4c(=O)[nH]3)s2)cc1	-11	-21	3	-109	7	96*
